# Source: article PMC4336329 (PLoS ONE, 2015)
# Out of some 310,000 compounds screened, about 14,000 (4.5%) showed an effect of 50% or more. The effect is printed as a negative number. The sample as a whole holds a higher share of strong results than the screen did.
# Biological target: human ether-à-go-go-related gene (hERG) potassium channel (human, UniProt Q12809)
# Test: primary screen, population patch clamp on CHO cells stably expressing hERG; higher = less effect of the substance
# 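Also: peak tail current of the secondary pulse compared with the same well before compound.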
# Chain of human ether-à-go-go-related gene (hERG) potassium channel (Q12809 whole entry, looked up): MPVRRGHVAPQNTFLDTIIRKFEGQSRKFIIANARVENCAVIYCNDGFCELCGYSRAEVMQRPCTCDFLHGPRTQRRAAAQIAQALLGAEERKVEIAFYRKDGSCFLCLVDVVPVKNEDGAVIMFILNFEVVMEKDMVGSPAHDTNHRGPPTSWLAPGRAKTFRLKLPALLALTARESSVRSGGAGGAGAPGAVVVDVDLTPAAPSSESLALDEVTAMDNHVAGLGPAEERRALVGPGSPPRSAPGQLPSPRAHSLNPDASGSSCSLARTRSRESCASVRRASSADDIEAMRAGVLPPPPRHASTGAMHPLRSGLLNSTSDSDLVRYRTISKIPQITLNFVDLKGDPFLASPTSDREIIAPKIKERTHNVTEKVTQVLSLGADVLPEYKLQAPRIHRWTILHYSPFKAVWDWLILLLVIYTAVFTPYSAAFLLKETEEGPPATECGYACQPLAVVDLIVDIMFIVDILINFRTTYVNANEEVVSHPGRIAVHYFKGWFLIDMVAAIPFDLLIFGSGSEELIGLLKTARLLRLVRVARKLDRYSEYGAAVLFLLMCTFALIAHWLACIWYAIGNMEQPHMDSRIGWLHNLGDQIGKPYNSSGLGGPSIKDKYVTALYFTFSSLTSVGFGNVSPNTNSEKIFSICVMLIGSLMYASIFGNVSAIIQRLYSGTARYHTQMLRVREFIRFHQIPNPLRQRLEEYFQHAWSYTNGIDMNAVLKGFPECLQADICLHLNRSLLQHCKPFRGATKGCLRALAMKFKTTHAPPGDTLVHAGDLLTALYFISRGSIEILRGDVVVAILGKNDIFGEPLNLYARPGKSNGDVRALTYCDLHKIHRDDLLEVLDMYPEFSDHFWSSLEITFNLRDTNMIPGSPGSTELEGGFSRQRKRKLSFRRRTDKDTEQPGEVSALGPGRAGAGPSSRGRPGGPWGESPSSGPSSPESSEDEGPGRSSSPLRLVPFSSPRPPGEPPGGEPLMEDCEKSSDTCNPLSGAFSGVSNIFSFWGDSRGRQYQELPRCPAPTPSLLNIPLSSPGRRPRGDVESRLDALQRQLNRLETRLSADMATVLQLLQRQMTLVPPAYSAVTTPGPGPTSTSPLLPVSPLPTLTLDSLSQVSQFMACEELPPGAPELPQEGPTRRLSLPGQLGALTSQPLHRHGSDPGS
row,Structure (SMILES),"hERG current change (%, negative = inhibition) at 10uM [%]"
1,CCCCOc1ccc(CSc2n[nH]c(C)n2)cc1,-1.41
2,O=S(=O)(NCc1ccccn1)c1cc(OCC(F)(F)F)ccc1OCC(F)(F)F,-69.9
3,CC(C)c1ccc(C(=O)NCCCN(C)C)cc1,-17.1
4,CN(C)S(=O)(=O)N1CCCC(C(=O)c2ccc(-c3ccccc3)c(F)c2)C1 (stereo not drawn),7.39
5,COc1ccc(N(CC(=O)Nc2cc(Cl)ccc2C)S(=O)(=O)c2c(C)noc2C)cc1,16.7
6,COc1ccc(NC(=O)C2CC(=O)OC2(C)C)cc1 (stereo not drawn),3.44
7,Cc1ccc(C)c(NC(=O)CCN2CC(C)OC(C)C2)c1 (stereo not drawn),1.59
8,Cc1sc2ncnc(N3CCN(S(=O)(=O)c4ccc(F)cc4)CC3)c2c1C,-50.9
9,Cc1ccc(-c2cc(C(=O)N3CCN(c4ccccc4O)CC3)c3ccccc3n2)cc1,-1.9
10,C=CCn1c(SCC(=O)N(C)C2CCS(=O)(=O)C2)nnc1-c1ccccc1 (stereo not drawn),16.8
11,Cn1c(=O)c2c(nc(SCc3cccnc3)n2Cc2ccccc2)n(C)c1=O,-17.6
12,Cc1ccc(NC(=O)CN(C)C(=O)Cc2ccc(Cl)c(Cl)c2)cc1,11.8
13,CC#CCC(CC#CC)c1nc2ccccc2c(=O)n1N,-1.36
14,CCOC(=O)c1c(-c2ccc(C)cc2)csc1NC1=NS(=O)(=O)c2ccccc21,-1.41
15,COc1cc2cc(CN(CCc3cccc(C)c3)C(=S)NCCCN(C)C)c(=O)[nH]c2cc1OC,-1.74
16,COc1ccc(C2(c3ccc(OC)cc3)NC(=O)N(CC(=O)NC3(C#N)CCCCC3)C2=O)cc1,-42.4
17,COCCNC(=O)Cn1cc(/C=C2\C(=O)NC(=O)N(c3ccccc3F)C2=O)c2ccccc21,17
18,Cc1ccc(C(OCC(O)CNCc2ccc(F)cc2)c2ccccc2)cc1.O=C(O)C(=O)O (stereo not drawn),-75.7
19,Cc1ccc(-n2c(N)cc(=O)nc2SCC(=O)NC2CCCCC2)cc1C,8.7
20,c1coc(Cn2c(SCc3nc4ccccc4[nH]3)nnc2-c2cnccn2)c1,-56.3
21,O=C(NCCCN1CCCCCC1)c1cc2c(=O)oc3ccccc3c2s1,-60.5

row,Structure (SMILES),"hERG current change (%, negative = inhibition) at 10uM [%]"
1,CC(C)(C)C(=O)N1c2ccccc2CCc2ccccc21,-0.0543
2,CCOC(CNC(=O)c1cccn2c(=O)c3c(C)c(C)sc3nc12)OCC,-12.5
3,CCOc1ccc(NC(=O)C(=O)NCCN2CCN(C(=O)c3ccc(C)cc3)CC2)cc1,-75.2
4,CCOC(=O)COc1ccc2c(c1)C(=O)CC1(CCN(C(C)=O)CC1)O2,-19.7
5,Cc1noc(C)c1C(=O)Nc1cccc(S(=O)(=O)N2CCCCC2)c1,-10.6
6,O=C(Nn1c(-c2ccccc2)nc2ccccc2c1=O)c1ccc([N+](=O)[O-])cc1,-15.4
7,CCc1nn(CCCC(=O)N2CCC(C)CC2)c(=O)c2cc3occc3n12,-2.71
8,CC(C)c1ccc(NC(=O)CSc2nc(=O)n(CCCN3CCOCC3)c3c2CCCC3)cc1,-39.7
9,CCOC(=O)c1oc2ccccc2c1NC(=O)CN1CCN(C)CC1,-58.4
10,CN1CCN(/C=C2\SC(=S)NC2=O)CC1,11.6
11,CN1CCN(C(=O)Nc2ccc([N+](=O)[O-])cc2)CC1,-23.8
12,CC(=O)c1cn(-c2ccc(Cl)cc2)c(=O)n(Cc2ccc(Br)cc2)c1=O,-11.9
13,Cc1nn(Cc2ccc(C(=O)N3N=C(C(F)F)CC3(O)C(F)F)cc2)c(C)c1[N+](=O)[O-] (stereo not drawn),-62.9
14,Cc1ccccc1NC(=O)CSc1nc2ccccc2c(=O)n1C,1.39
15,COc1cccc(CNC(=O)C2Cc3ccccc3CN2C(C)=O)c1 (stereo not drawn),2.81
16,O=C(CN1CCCCCC1)Nc1ccc(S(=O)(=O)N2CCCCC2)cc1,-38.7
17,Cc1ccsc1CN(C(=O)c1ccccc1)C1CCS(=O)(=O)C1 (stereo not drawn),2.16
18,CC1(C)C/C(=N\NC(=S)Nc2ccccc2F)c2cc(O)ccc2O1,-18.8
19,O=C(CN(Cc1ccc2c(c1)OCO2)C(=O)CNC(=O)c1ccco1)NC1CCCCC1,-7.83
20,COc1cccc2c(=O)cc(C)n(CC(=O)Nc3ccc(Br)cc3)c12,12.8
21,Oc1c(C(c2ccco2)N2CCC3(CC2)OCCO3)sc2ncnn12 (stereo not drawn),1.38

row,Structure (SMILES),"hERG current change (%, negative = inhibition) at 10uM [%]"
1,CCOC(=O)/C(C#N)=C/c1cn(CCC(=O)O)nc1-c1ccc(F)cc1,4.24
2,C=CCc1ccc(OCCCCN2CC(C)CC(C)C2)c(OC)c1.O=C(O)C(=O)O (stereo not drawn),-67
3,CC(=O)N1CCN(c2nc3ccc(Br)cc3s2)CC1,-49.4
4,CCOCCCn1c(SCC(=O)Nc2ccccc2)nc2ccccc2c1=O,-29.4
5,Cc1ccc(-c2nn(-c3ccccc3)cc2CNCc2ccccc2)cc1.Cl,7.42
6,Cc1cc(NC(=O)COc2ccccc2)n(-c2ccccc2)n1,-22.7
7,COCCNC(=O)c1cc(Sc2nnc(C)s2)nc2ccccc12,-18.2
8,OCC[C@@H]1C[C@@H](O)[C@H](O)[C@@]2(Cc3ccccc3CCO2)O1,11
9,Cc1ccc(C(=O)Nc2cccc(NC(=O)c3ccc(C)cc3)n2)cc1,2.01
10,O=C(CCc1ccccn1)NC1CCCc2c1cnn2-c1ccc(F)cc1F (stereo not drawn),3.18
11,Cc1c(NC(=O)COC(=O)/C=C/c2cccc(Br)c2)c(=O)n(-c2ccccc2)n1C,-15.8
12,Cc1cc(OCc2ccc(C(=O)n3cccn3)o2)ccc1Cl,-0.553
13,O=C(O)C(=O)O.O=C(c1ccccc1)c1ccc(OCCCCN2CCCCC2)cc1,-52.6
14,COc1ccc(F)c(CN(C)CC2CCCN(CCc3ccc(F)cc3)C2)c1 (stereo not drawn),-73.4
15,O=C(COC(=O)c1ccc([N+](=O)[O-])s1)Nc1ncc(C(F)(F)F)cc1Cl,-63
16,CC(=O)OCCN(CCCn1c(-c2ccncc2)nc2ccccc21)c1nc(CN2CCCCC2)cs1,-58.5
17,O=C1CC(=C(c2ccccc2)c2ccccc2)C(=O)N1CCCN1CCN(c2cccc(Cl)c2)CC1,1.35
18,Cc1ccc(NC(=O)Cn2c(CCC(=O)O)ccc2-c2cccs2)cc1,-2.61
19,O=C1c2ccc(Cl)cc2S(=O)(=O)c2cccc(C(=O)N3CCN(c4ccc(Cl)cn4)CC3)c21,-39.9
20,O=C1S/C(=C\c2ccccn2)C(=O)N1Cc1ccccc1F,9.45
21,O=C(NCCOc1ccc2ccccc2c1)c1cncc(Br)c1,3.79

row,Structure (SMILES),"hERG current change (%, negative = inhibition) at 10uM [%]"
1,COC(=O)CC1C(=O)NCCN1Cc1cn(-c2ccc(C)cc2)nc1-c1cccc(C)c1 (stereo not drawn),-9.55
2,O=C(CCc1ccc(Oc2cc([N+](=O)[O-])cc([N+](=O)[O-])c2)cc1)N1CCCCCC1,-30.2
3,CC(C)CN(C(=O)COc1ccc(Br)cc1C=O)C1CCS(=O)(=O)C1 (stereo not drawn),-25.4
4,O=C(CC1C(=O)NCCN1Cc1c(F)cccc1Cl)NCCCn1cccn1 (stereo not drawn),10.8
5,CC1(C)Cc2c(cnn2-c2cccc(F)c2)C(NC(=O)c2cc[n+]([O-])cc2)C1 (stereo not drawn),-37.3
6,O=C(Oc1c(-c2ccccc2)c(=O)n2c3c(cccc13)CC2)c1ccc(F)cc1,10.4
7,COc1cc(NC(=O)CSc2nnnn2-c2ccccc2)cc(OC)c1OC,-0.308
8,C/C(Cn1cnc([N+](=O)[O-])n1)=N\NC(=O)c1cccc(F)c1,6.43
9,CCN(CC)CCCN(C(=O)c1ccc(F)cc1)c1nc(-c2ccc(OC)cc2)cs1,-75.1
10,CN(C)c1ccc(/C=C/c2ccc3ccccc3[n+]2C)cc1.[I-],-59.9
11,O=C(Cc1ccc(F)cc1)N1CCC(CC2CC(c3cccc(Br)c3)=NO2)(C(=O)NCC2CCCCC2)CC1 (stereo not drawn),-8.67
12,CCOC(=O)c1c(C)nsc1NC(=O)C1CCCCC1,17.3
13,O=C(NC1CCCCCC1)C1CCN(S(=O)(=O)c2c(Cl)cccc2Cl)CC1,11.6
14,CCN1CCN(C(=O)/C=C/c2ccc(C(C)C)cc2)CC1,-35.2
15,Cc1cc(C)n2nc(N)c(N=Nc3ccccc3)c2n1,-3.32
16,Cl.O=C(c1ccc(F)cc1)C(CCCCCC(CN1CCOCC1)C(=O)c1ccc(F)cc1)CN1CCOCC1 (stereo not drawn),-86.8
17,Cc1ccccc1OCCNc1cc(N2CC(C)NC(C)C2)ccc1[N+](=O)[O-] (stereo not drawn),-12.3
18,CC1(C)N=C(c2ccccc2)[C@@H]2C(c3ccc([N+](=O)[O-])cc3)N21 (stereo partly drawn),-31.6
19,O=C(O)CNc1ncccc1[N+](=O)[O-],-86.1
20,Cc1ccc(S(=O)(=O)NCCC(=O)N2CCN(C/C=C/c3ccccc3)CC2)cc1,-49.5
21,O=C(CSc1nncn1-c1cccnc1)Nc1ccccc1C(F)(F)F,4.9
